Screens from PubChem.
Shiga inhibitor: Shiga toxin inhibition; Vero cells, Shiga toxin protein synthesis inhibition reporter; inhibition, % at 38.7 µM; 290,000 compounds, 9.2% hits; AID 2315; in the data active = inhibition mostly above about 28%, no sharp cut-off; inactive = mostly below about 43%; also: 0% is about no effect
AMA1 RON2 block: inhibitors of Plasmodium falciparum AMA1-RON2 interaction; AlphaScreen AMA1-biotinylated RON2 peptide binding; Potency, µM (top dose mostly 58.2 µM), for inactives: at the top dose activity change, negative = inhibition, actives largely listed as inhibitors; 360,000 compounds, 0.2% hits; AID 720542; active = well fitted inhibition curve with a large enough effect; inconclusive = small, poorly fitted or top-dose-only effect; inactive = no such curve, though single readings can be large or run the other way;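 also: potency is read from the fitted curve at half-maximal effect; 0% = vehicle wells and -100% = peptide control; nearly all actives have a fitted effect of over 45% in size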
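AMA1 (3D7) with his tag at 25 nM final met compounds first, then biotinylated RON2 peptide at 25 nM; detection used donor plus acceptor beads, 10 µg/mL apiece, read by AlphaScreen after 30 min at room temperature.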
Cycloheximide cs: counter-screen hit for Shiga toxin inhibitors, cycloheximide; max response, %; cell reporter, cycloheximide protein synthesis inhibition counterscreen; 300,000 compounds, 12% hits; in the data active = max response mostly above about 13%, no sharp cut-off; inactive = mostly below about 14%; also: read at 38.3 µM for the half of the compounds with a filed dose; 0% is about no effect
LASV entry inh: inhibitors of Lassa virus binding or cell entry | Lassa virus pseudotype entry inhibition, cell reporter | Potency, µM (series often up to 37.9 µM), inactives show top-dose activity change, negative = inhibition, most hits filed as inhibitors | 300,000 compounds, 1.2% hits | AID 540256; calls by dose curve; tested in HEK293 cells; also: potency is read from the fitted curve at half-maximal effect; % is scaled to controls: 0 for no effect and ±100 for the full control effect; nearly all actives have a fitted effect of over 50% in size
MARV entry inh: blocks Marburg virus binding to or entry into cells. Marburg virus pseudotyped entry inhibition, cell reporter. Potency, µM (highest dose often 37.8 µM), for inactives: at the highest dose activity change, negative = inhibition, usual class: inhibitors. 300,000 compounds, 1.8% hits. AID 540276; calls by dose curve; tested in HEK293 cells; also: potency is read from the fitted curve at half-maximal effect; % is scaled to controls: 0 for no effect and ±100 for the full control effect
Numbers without * were called inactive; ? = inconclusive; nt = no result shown; + = active, no number; [ ] = another dose, or the depositor's remark. Only a selection was taken, and hits are over-represented in it overall.

SMILES	Shiga inhibitor	AMA1 RON2 block	Cycloheximide cs	LASV entry inh	MARV entry inh
Nc1n[nH]c(N)c1N=Nc1cccc(C(F)(F)F)c1	22.3	33.2%	14.6	nt	nt
S=C(NCc1ccco1)NCc1ccco1	nt	14.2%	nt	12.5%	8.4%
Cc1cc(NS(=O)(=O)c2ccc(NC(=O)/C=C/c3ccccc3Cl)cc2)no1	-4.4	12.1%	-2.1	-20.5%	8.0%
O=C(COC(=O)/C=C/c1ccco1)Nc1cccc([N+](=O)[O-])c1	7.7	12.9%	5.8	?	-2.7%
Cc1onc(-c2ccccc2Cl)c1C(=O)N1CCc2ccccc2C1	-5.5	-1.4%	-2.3	0.7%	-22.1%
COc1ccc(N(C(=O)CNC(=O)c2ccco2)C(C(=O)NC2CCCC2)c2ccco2)cc1 (centres undefined)	24.7	11.4%	-2.8	13.3%	?
Cc1ccc(C(=O)NCC(c2cccs2)S(=O)(=O)c2cccs2)cc1 (centres undefined)	nt	nt	nt	-23.1%[46.1 µM]	nt
O=S(=O)(CCc1nc2ccccc2[nH]1)c1ccc(Cl)cc1	13.1	-10.5%	10.6	1.6%	-9.1%
Cc1cc(-n2c(C)nc3ccccc3c2=O)ccc1NC(=O)c1cccc([N+](=O)[O-])c1	nt	nt	nt	15.3%[46.1 µM]	nt
Clc1ccc(SCc2cc(-c3ccccc3)no2)cc1	2.4	20.4%	0.5	3.1%	-10.4%
O=C(CN1C(=O)c2ccccc2C1=O)c1ccc(F)cc1	49.1	7.2%	26.1*	?	2.3%
CC1(C)CN=C(NCc2ccccc2)S1	nt	13.5%	nt	nt	nt
CCOC(=O)c1[nH]c(C)c(C(=O)OC)c1C	27.8	-3.0%	13.1*	?	?
CC1CC(=O)NN1C(=O)c1ccccc1 (centres undefined)	-10.3	0.0%	-2.7	24.6%[46.1 µM]	1.6%[46.1 µM]
CCOC(=O)/C(C#N)=C/C1=C(N2CCCC2)CC(C)(CC)OC1 (centres undefined)	-11.5	-2.2%	-4.2	-13.9%	-0.9%
CC(=O)c1ccc(NC2=C(N3CCOCC3)C(=O)c3ccccc3C2=O)cc1	20.8	?	-4.6	?	?
COc1ccccc1NC(=S)NNC(=O)c1nn(C)c(C)c1Br	108.5*	58.2%	52.3*	6.5%	13.7%
Cc1ccc(SCCN2CCN(CCc3ccccc3)CCC2=O)cc1	7.1	-9.7%	13.2	nt	nt
COc1ccc(-c2ccc(C3C(C#N)=C(N)Oc4n[nH]c(C)c43)o2)cc1 (centres undefined)	19.6	-21.0%	23.2*	-6.6%	16.1%
O=C(N/N=C/c1c(O)ccc2ccccc12)c1cccnc1	-9.2	37.1%	7.2	?	?
COc1ccc(C)cc1NC(=O)c1ccc2c(c1)OCO2	96.5*	-8.6%	48.2*	0.7%	9.1%
O=C(NC(=S)NCCN1CCOCC1)c1ccc(Cl)cc1	34.3	-13.6%	24.0*	-21.0%[46.1 µM]	3.6%[46.1 µM]
CC(=O)Nc1ccc(C(=O)CSc2nnnn2C(C)C)cc1	80.5*	15.6%	21.3*	-6.4%	19.5%
CCCCCCCCc1ccc(-c2ccc(C(=O)O)cc2)cc1	-9.4	nt	-8.1	-6.1%	-1.8%
CCCOc1ccc(C(F)(F)F)cc1NC(=O)CCc1c(C)noc1C	nt	14.0%	nt	nt	nt
SMILES	Shiga inhibitor	AMA1 RON2 block	Cycloheximide cs	LASV entry inh	MARV entry inh
COc1ccc(-c2cc3ncc(-c4ccccc4)c(N)n3n2)cc1	61.4*	-3.9%	36.1*	-27.0%[46.1 µM]	?
OCCCNc1c2c(nc3cc(-c4ccc(Cl)cc4)nn13)CCC2	40.4*	-10.3%	5.9*	nt	nt
Cc1ccc(C(=O)CNc2cccc([N+](=O)[O-])c2)cc1	90.0*	20.4%	38.2*	8.1%	0.0%[46.1 µM]
C(=C\c1nc(N2CCCCCC2)c2ccccc2n1)/c1ccccc1	35.7*	0.8%	23.4*	-4.9%	11.2µM*
O=C(Nc1cccc(-c2nc3ccccc3s2)c1)c1ccc2c(c1)OCO2	-1.8	7.5%	14.7	4.5%	12.2%
CC(C)NC(=O)c1ccc(COc2cc(Cl)ccc2Cl)o1	14.2	-8.6%	9.3	-11.6%[46.1 µM]	?
COc1ccc(C(=O)/C=C/Nc2cc(C)on2)cc1	64.7*	4.0%	47.1*	7.2%	19.9%
COc1ccc(C(=O)c2oc3ccccc3c2NC(=O)c2nc(SC)ncc2Cl)cc1Cl	nt	nt	nt	7.0%[46.1 µM]	-15.2%[46.1 µM]
CCC(=O)CC(NC(=O)OC)c1ccc(F)cc1 (centres undefined)	nt	nt	nt	nt	6.0%[14.2 µM]
Cc1cc(Br)ccc1NC(=O)CN(C)C(=O)Cn1c(=O)cnc2ccccc21	-2.5	11.1%	-2.9	-0.1%	-4.0%
CCN(CC)CCNC(=O)c1ccc(NC(=O)Cc2cccc3ccccc23)cc1	13.9	-15.4%	-4.9	-12.0%[46.1 µM]	11.2µM*
O=C(CSc1nnc(COc2ccc(Cl)cc2)o1)N1CCCCC1	3.2	30.7%	-4.4	nt	-2.7%[46.1 µM]
N#C/C(=C\c1ccc(OCc2ccccc2)cc1)C(N)=O	89.6*	7.2%	24.0*	8.5%	14.3%[46.1 µM]
O=C(Nc1cnn(Cc2ccccc2)c1)c1nc2ncccn2n1	46.4*	0.4%	38.0*	1.5%	1.3%
O=C(Nc1ccc(C(=O)O)cc1)/C(=C\c1ccco1)NC(=O)c1ccccc1	28.1	-4.6%	-1.4	nt	-6.6%[46.1 µM]
COc1ccc(OC)c(NC(=O)c2cc(-c3c(C)cc(C)cc3O)n[nH]2)c1	35.9	4.3%	7.7	nt	nt
NC(=O)c1ccccc1OCCOc1ccc(Br)cc1	56.5*	-1.2%	17.2*	-29.6%[46.1 µM]	?
c1ccc(CN2CCC(=NNc3nc4ccccc4[nH]3)CC2)cc1	31.4	0.0%	33.4*	?	?
COc1cc(C(=O)NNC(=S)NC(=O)/C=C/c2ccccc2)cc(OC)c1OC	8.8	56.4%	7.3	?	-17.1%[46.1 µM]
COc1ccc(C2CCc3cc(OC)c(OC)cc3C2NC=O)cc1OC (centres undefined)	nt	-10.9%	nt	nt	nt
Cc1c(C(=O)/C=C/N(C)C)nnn1-c1ccc(Cl)cc1Cl	57.6*	17.4%	13.5	-0.8%[46.1 µM]	7.8%[46.1 µM]
Cc1ccc(NC(=O)c2sccc2C)nc1	88.2*	-8.1%	49.0*	nt	nt
CC[C@@H](C)[C@H](NC(=O)OC(C)(C)C)c1nnc(S(=O)(=O)Cc2cc(C)ccc2C)o1	4.5	21.5%	17.7*	10µM*	?
C[C@@H]1CN([C@H](C)CO)C(=O)c2cc(Br)cnc2O[C@H]1CN(C)C(=O)Nc1ccccc1F	nt	-6.0%	nt	nt	nt
CCOC(=O)N1CCC(NS(=O)(=O)c2cc3c(cc2Cl)NC(=O)CO3)CC1	-7.4	-0.2%	-3.2	1.83µM*	-27.2%[46.1 µM]
SMILES	Shiga inhibitor	AMA1 RON2 block	Cycloheximide cs	LASV entry inh	MARV entry inh
CN1CCN(c2ccc(C(F)(F)F)cc2N)CC1	27.3	10.0%	28.0	8.6%	28.4%[46.1 µM]
CCCCOC(=O)c1cc(=O)[nH]c2ccccc12	12.0	0.7%	11.2*	2.3%	1.8%
CCn1c(SCc2ccccc2Cl)nc2ccccc21	26.3	25.7%	34.6*	-26.8%	-21.5%[46.1 µM]
O=Cc1ccc(C(=O)OCC(=O)NC(=O)Nc2ccccc2F)cc1	nt	-4.6%	nt	9.0%[46.1 µM]	0.5%[46.1 µM]
CCc1ccc(NC(=O)c2noc(C(C)C)c2[N+](=O)[O-])cc1	150.6*	28.3%	47.6*	nt	nt
O=C(CNc1ccccc1F)Nc1cccc(S(=O)(=O)N2CCCCC2)c1	nt	-10.1%	nt	-28.5%	-28.2%[46.1 µM]
O=C(c1cc2cc(F)ccc2[nH]1)N1CCc2ccccc2C1	64.5*	-0.1%	19.6*	nt	nt
